From paper PMC11984502, “A stress-responsive p38 signaling axis in choanoflagellates” (RSC Chemical Biology, 2025)
In all, about 1,200 compounds were measured (“% viability”: median about 1, lowest 2% from about 0.27 on). The entries come from a sample that favours the lowest values as a whole. The numbers are fractions of the control, whatever unit the source prints.

The compounds below were run on S. rosetta (SrEpac culture). Details: flow cytometry, 24 h, high-nutrient medium; 10 µM.

SMILES | % viability
CCCc1cc(-c2cncc(OCC(N)Cc3c[nH]c4ccccc34)c2)cc2c(C)n[nH]c12 (stereo not shown) [KMS_217] | 0
